As usually defined, the inhibition is the drop in the measured response relative to a control, in per cent.

Consider 5 compounds from PubChem BioAssay.

The nature of experiment [1]: yeast TOR pathway RPL19A-GFP modulators, primary screen, cell-based, S. cerevisiae, multiplex flow cytometry (AID 1862; in the data active = percent of DMSO control GFP below about 86%;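 also: lower values mimic rapamycin by blocking the RPL19A rise seen in DMSO cells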). To be noted: S. cerevisiae RPL19A-GFP strain, flow cytometry fluorescence, 3 h; at 10 µM; stronger effect = lower value.
Experiment [2] in a line: modulators of MEP2-GFP levels in yeast, primary screen, S. cerevisiae, multiplex flow cytometry (AID 1867;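 active = GFP response, as percent of the DMSO control, above the screen-wide mean plus 3 SD, about 139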;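 also: median GFP channel fluorescence of barcode-gated MEP2-GFP cells measured by flow cytometry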). Particulars: S. cerevisiae MEP2-GFP strain, 3 h, at 10 µM, stronger effect = higher value, 100% means same as DMSO wells. A general note: Flow cytometry measures light scatter and fluorescence of single cells or particles in a stream.
A short description of experiment [3]: modulators of CIT2-GFP expression in yeast, primary screen, S. cerevisiae, GFP fusion, multiplex flow cytometry (AID 1870;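 active = percent response above a set limit, the screen-wide mean plus 3 SD, cut at about 130% in these data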;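 also: barcoded CIT2-GFP strain pooled with four other GFP strains with rapamycin as positive control; median GFP fluorescence per well over plate mean of DMSO wells so 100% = DMSO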). To be noted: 3 h, at 10 µM, stronger effect = higher value.
Experiment [4] is described as follows: modulators of LAP4-GFP expression in yeast, primary screen, S. cerevisiae, multiplex flow cytometry (AID 1873;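 active = GFP signal, as percent of the solvent control, above the screen mean plus 3 SD, about 149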). To be noted: 3 h, at 10 µM, stronger effect = higher value.
Experiment [5] can be described thus: modulators of AGP1-GFP expression in yeast TOR pathway, primary screen, cell-based, multiplex flow cytometry, S. cerevisiae (AID 1887;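 active = GFP signal above the screen-wide mean plus 3 SD, that is over about 124.5% of the solvent control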;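 also: AGP1-GFP fusion strain of S. cerevisiae within a five-strain barcoded multiplex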). Particulars: 3 h, at 10 µM, stronger effect = higher value.
Experiment [6] in a line: inhibitors of CD8+ T cell-vesicle binding, pilot screen, LFA-1/ICAM-1 modulator project, MLPCN validation set, flow cytometry (AID 2523;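 active = response below a set limit, under 55% cells CD8-positive and vesicle-bound, and CD8 cells' 90th-percentile brightness under 279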;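 as to vesicle binding response: mean PE anti-B7-1 fluorescence of CD8+ cells relative to row control; 100% = QL9-loaded vesicles with DMSO vehicle in the same plate row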). Particulars: 2C mouse CD8+ T cells, at 7 µM, stronger effect = lower value; double positive events: measured here: CD8+/vesicle+ event percentage.
Experiment [7] concerns the target Integrin beta-1 (Homo sapiens) + Integrin alpha-4 (Homo sapiens) (UniProt P13612+P05556). As to the kind of experiment: inhibition of HUTS-21 binding to VLA-4, pilot screen, VLA-4 allosteric modulator project, U937 cells, HUTS-21 mAb, flow cytometry, validation set (AID 2674;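 active = inhibition above 50%, about 3 SD of the validation set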;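 also: antibody binding induced by the VLA-4 ligand LDV present at three times its Kd; 0% = LDV ligand with antibody and no compound and 100% = antibody without LDV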). Particulars: HUTS-21 LIBS mAb binding, at 6.7 µM, stronger effect = higher value, binding induced by LDV ligand.

Experiment [8] can be described thus: superoxide lowering in aged yeast cells, pilot screen, validation compound set (AID 2706;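 active = superoxide response below 65% of plate, a cut near 3 SD across the whole screen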;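 also: yeast exposed to compound for one week at 30 degrees C before staining; 100% = mean of all compound wells on the same plate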). Particulars: S. cerevisiae aging, superoxide DHE fluorescence; at 10 µM; stronger effect = lower value.
For experiment [9], the target named is Beta-adrenergic receptor kinase 1 (Homo sapiens) (UniProt P25098). The experiment is described as follows: GRK2 binders displacing RNA aptamer, biochemical, validation, human GRK2, bead flow cytometry (AID 488806;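 active = aptamer binding inhibition above 30%, about 3 SD of noise from non-fluorescent compounds; inactive = inhibition at or below 30%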). To be noted: bead-bound GRK2, FAM-aptamer displacement, at 10 µM, stronger effect = higher value.
Experiment [10] concerns the target Beta-2 adrenergic receptor (Homo sapiens) (UniProt P07550). As to the kind of experiment: beta2AR agonists driving receptor internalization, pilot screen, cell-based, FAP fluorogen, flow cytometry, validation set (AID 504459;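 active = percent response above 42, roughly 3 SD of non-fluorescent test compounds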;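 also: agonist-driven loss of surface beta2AR via internalization measured by FAP dye flow cytometry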). To be noted: Am2.2-beta2AR cells, FAP surface receptor flow cytometry; at 10 µM; stronger effect = higher value.
Experiment [11] addresses AP-2 complex subunit beta (Homo sapiens) (UniProt P63010). The experiment is described as follows: inhibitors of arrestin peptide binding to AP2, pilot screen, biochemical, validation set, GST-AP2 beads, flow cytometry (AID 504541;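 active = inhibition above 54%, about 3 SD of non-fluorescent compounds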;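 also: AP2 carries R879A mutation and is captured from E. coli lysate; bead-bound FITC arrestin peptide fluorescence measuring arrestin peptide binding to AP2; 0% = DMSO wells and 100% = excess unlabeled arrestin peptide control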). To be noted: FITC arrestin peptide, at 10 µM, stronger effect = higher value, AP2 beta2 appendage fragment, R879A mutant.
Experiment [12] is described as follows: yeast V-ATPase proton transport modulators, S. cerevisiae, pHLuorin, HTS validation (AID 504600).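 Also: plate controls were DMSO for no effect and reference compound for full effect.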 To be noted: S. cerevisiae pHLuorin cytosolic pH, at 10 µM, stronger effect = higher value.
Experiment [13] concerns anti-desmoglein-3 scFv antibody binding to human DSG3. The experiment is described as follows: inhibitors of anti-DSG3 scFv binding to DSG3, pilot screen, biochemical, validation compound set, bead-based, flow cytometry (AID 588368;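 active = binding below the plate cutoff, the plate median minus 3 SD, with a reading above zero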;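 also: signal is the median channel fluorescence of bead-bound GFP antibody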). Particulars: Protein G beads, DSG3-Fc, scFv-GFP binding, at 10 µM, stronger effect = lower value.
The nature of experiment [14]: inhibitors of fungal efflux pumps CDR1, CDR2, MDR1, pilot screen, validation compound set, multiplex, phenotypic (AID 588506;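 active = efflux inhibition above 0.42, the validation set average plus 4 SD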;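 also: Nile Red retained in cells so higher fluorescence means more efflux inhibition; 0 = negative control wells and 1 = enniatin B 25 µM full block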). Particulars: S. cerevisiae pump-expressing triplex, Nile Red efflux flow cytometry; at 10 µM; stronger effect = higher value; the pumps come from Candida albicans.
In experiment [15] the target is ATP-binding cassette sub-family B member 6 (Homo sapiens) (UniProt Q9NP58). As to the kind of experiment: ABCB6 transporter inhibitors, pilot screen, K562-ABCB6 cells, flow cytometry, validation set (AID 588550;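 active = inhibition above the screen-wide mean plus 3 SD, about 51%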;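 also: 0% = DMSO wells and 100% = benzethonium chloride 70 µM positive control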). To be noted: K562-ABCB6 porphyrin accumulation, 1 h, at 10 µM, stronger effect = higher value.
Experiment [16] in a line: promoters of myeloid differentiation in arrested cells, primary screen, cell-based, GFP/MAC1 double positive, flow cytometry, validation set (AID 588685;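 active = differentiation response of at least 50%, scaled between solvent and reference control, from cells with both markers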;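 also: compound exposure lasts four days before antibody staining and flow analysis; 0% = DMSO wells and 100% = 5 µM fulvestrant positive control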). Particulars: ER-HoxA9 marrow cells, stronger effect = higher value, normalized: vehicle 0, fulvestrant 100.

The structures appear in SMILES notation. Records with an inconclusive call do not appear. Calls of active or inactive are those of the source. Rule as the data show it, unless noted: active = response above about 15%; inactive = the rest.

Sequence of Beta-adrenergic receptor kinase 1 (Homo sapiens) (P25098 whole entry, looked up): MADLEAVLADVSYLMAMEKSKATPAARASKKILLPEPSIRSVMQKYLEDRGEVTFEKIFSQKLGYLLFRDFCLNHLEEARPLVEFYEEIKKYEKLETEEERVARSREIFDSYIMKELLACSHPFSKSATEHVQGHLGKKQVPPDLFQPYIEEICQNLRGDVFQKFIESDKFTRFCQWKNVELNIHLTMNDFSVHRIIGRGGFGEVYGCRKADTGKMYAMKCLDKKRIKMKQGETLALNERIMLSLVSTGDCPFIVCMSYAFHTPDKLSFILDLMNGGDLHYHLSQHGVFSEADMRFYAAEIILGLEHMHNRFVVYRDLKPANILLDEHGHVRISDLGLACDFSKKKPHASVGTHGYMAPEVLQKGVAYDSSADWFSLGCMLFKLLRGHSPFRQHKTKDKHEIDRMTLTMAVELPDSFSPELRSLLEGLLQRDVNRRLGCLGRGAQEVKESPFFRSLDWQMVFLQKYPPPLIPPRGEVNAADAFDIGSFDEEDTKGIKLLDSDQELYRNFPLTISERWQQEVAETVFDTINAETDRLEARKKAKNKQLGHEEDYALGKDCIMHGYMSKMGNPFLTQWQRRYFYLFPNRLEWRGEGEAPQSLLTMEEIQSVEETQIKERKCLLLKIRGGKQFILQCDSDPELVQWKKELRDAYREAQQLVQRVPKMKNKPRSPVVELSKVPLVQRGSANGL
Sequence of ATP-binding cassette sub-family B member 6 (Homo sapiens) (Q9NP58 whole entry, looked up): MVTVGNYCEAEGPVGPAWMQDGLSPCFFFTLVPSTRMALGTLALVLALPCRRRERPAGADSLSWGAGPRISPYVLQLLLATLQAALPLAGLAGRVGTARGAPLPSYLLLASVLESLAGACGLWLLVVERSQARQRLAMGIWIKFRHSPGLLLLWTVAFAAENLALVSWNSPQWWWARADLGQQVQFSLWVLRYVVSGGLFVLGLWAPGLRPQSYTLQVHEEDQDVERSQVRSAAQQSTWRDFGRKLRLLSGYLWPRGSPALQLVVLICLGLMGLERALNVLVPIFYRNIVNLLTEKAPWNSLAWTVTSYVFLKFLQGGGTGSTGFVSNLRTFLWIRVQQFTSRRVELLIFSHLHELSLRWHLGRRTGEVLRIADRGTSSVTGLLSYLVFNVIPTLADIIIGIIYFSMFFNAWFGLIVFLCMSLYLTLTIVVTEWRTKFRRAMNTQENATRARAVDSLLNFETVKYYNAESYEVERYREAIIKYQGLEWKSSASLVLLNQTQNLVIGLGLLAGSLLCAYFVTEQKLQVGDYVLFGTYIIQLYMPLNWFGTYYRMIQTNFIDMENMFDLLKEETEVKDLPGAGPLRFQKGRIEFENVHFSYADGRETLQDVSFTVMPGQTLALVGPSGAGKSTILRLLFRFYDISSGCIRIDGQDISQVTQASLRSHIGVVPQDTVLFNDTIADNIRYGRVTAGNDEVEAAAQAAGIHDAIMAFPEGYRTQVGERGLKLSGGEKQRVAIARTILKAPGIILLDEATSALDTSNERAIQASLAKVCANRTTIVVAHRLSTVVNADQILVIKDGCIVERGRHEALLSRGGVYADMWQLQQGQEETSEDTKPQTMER
Sequence of Integrin beta-1 (Homo sapiens) + Integrin alpha-4 (Homo sapiens) (P05556 whole entry, looked up): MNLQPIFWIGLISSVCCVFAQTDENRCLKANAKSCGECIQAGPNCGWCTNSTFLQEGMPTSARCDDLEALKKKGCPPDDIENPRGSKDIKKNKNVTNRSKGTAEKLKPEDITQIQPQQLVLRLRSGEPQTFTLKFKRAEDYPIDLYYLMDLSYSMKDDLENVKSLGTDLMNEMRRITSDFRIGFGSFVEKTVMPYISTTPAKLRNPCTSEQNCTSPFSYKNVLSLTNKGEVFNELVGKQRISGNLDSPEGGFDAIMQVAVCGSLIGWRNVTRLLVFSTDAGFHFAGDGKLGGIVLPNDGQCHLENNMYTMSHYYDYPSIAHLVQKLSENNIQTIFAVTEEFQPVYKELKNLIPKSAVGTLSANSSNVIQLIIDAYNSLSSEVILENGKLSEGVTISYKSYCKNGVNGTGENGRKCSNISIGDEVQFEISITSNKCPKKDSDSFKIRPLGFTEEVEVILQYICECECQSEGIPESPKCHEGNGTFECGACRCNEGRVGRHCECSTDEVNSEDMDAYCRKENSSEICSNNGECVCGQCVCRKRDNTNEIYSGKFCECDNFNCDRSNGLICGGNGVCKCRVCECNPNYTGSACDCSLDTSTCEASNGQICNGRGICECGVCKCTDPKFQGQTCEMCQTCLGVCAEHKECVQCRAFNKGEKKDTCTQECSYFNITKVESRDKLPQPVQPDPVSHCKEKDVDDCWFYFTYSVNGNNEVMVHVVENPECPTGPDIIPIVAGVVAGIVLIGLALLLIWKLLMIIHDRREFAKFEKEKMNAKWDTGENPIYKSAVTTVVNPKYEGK
Sequence of Integrin beta-1 (Homo sapiens) + Integrin alpha-4 (Homo sapiens) (P13612 whole entry, looked up): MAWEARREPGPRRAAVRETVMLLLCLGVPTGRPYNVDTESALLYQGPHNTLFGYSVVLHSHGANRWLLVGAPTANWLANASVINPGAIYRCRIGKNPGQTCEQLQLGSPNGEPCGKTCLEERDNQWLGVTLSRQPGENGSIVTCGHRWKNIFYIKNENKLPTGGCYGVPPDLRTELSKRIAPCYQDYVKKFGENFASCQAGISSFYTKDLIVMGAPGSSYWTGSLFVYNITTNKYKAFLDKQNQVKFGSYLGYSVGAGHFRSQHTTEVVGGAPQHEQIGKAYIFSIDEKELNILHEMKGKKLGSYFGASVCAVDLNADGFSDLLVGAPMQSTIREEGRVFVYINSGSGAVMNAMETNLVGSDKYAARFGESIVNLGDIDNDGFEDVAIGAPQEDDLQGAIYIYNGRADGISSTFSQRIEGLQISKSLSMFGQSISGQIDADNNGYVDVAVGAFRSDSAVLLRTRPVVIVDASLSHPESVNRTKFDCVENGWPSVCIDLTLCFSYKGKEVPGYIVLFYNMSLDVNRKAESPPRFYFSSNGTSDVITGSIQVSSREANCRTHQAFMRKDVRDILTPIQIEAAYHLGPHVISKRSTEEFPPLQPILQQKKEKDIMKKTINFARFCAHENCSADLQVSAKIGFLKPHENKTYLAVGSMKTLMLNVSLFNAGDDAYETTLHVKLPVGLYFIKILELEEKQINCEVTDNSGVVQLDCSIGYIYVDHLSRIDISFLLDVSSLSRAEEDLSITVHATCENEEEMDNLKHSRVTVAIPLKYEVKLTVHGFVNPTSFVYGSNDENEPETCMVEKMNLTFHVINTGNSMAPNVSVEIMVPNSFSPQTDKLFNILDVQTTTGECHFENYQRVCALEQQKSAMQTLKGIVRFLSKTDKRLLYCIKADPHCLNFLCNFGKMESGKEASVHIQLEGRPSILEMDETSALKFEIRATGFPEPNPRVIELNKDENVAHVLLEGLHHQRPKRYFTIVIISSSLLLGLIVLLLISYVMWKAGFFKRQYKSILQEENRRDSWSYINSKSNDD
Sequence of AP-2 complex subunit beta (Homo sapiens) (P63010 whole entry, looked up, the tested form may be a part, one chain of several): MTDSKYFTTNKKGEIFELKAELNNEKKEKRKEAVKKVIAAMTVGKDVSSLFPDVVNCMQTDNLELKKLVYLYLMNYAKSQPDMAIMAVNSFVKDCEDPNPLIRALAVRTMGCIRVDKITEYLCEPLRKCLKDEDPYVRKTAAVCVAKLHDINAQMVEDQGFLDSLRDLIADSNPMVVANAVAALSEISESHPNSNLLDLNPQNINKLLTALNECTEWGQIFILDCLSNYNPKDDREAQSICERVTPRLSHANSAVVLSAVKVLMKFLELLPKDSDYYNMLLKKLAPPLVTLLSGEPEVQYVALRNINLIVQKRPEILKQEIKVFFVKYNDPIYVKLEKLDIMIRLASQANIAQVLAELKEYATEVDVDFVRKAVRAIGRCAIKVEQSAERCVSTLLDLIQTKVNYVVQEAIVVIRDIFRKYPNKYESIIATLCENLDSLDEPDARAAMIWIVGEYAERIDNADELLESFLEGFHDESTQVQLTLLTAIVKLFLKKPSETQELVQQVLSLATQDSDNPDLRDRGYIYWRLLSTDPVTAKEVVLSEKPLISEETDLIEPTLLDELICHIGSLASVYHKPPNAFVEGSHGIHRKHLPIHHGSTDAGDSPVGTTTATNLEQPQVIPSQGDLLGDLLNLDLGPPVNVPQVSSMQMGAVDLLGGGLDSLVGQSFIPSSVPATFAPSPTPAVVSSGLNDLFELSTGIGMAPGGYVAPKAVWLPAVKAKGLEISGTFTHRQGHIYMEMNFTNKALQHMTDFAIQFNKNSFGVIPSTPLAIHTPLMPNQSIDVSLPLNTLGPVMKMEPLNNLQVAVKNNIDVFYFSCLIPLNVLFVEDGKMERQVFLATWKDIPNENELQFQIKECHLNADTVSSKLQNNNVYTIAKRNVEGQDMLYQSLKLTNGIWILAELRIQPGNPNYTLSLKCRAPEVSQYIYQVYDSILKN
Sequence of Beta-2 adrenergic receptor (Homo sapiens) (P07550 whole entry, looked up): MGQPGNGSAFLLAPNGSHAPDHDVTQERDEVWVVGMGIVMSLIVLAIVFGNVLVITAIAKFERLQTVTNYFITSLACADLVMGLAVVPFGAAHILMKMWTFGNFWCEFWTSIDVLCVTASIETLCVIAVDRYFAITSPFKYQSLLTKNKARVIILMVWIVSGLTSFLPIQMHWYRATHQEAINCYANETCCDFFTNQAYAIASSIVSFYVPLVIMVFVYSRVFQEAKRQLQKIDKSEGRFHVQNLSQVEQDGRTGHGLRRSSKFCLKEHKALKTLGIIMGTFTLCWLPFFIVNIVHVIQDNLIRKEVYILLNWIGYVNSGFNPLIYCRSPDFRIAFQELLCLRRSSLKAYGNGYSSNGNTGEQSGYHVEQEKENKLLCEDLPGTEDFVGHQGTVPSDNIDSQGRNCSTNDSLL

In the case of `O=C1CCCN1C(=O)CCC(=O)N1CCCC1=O`, the percent of DMSO control GFP in experiment [1] was 107% (inactive). In addition, the values for the GFP response vs DMSO in experiment [2] and in [4] were 95.1% (inactive) and 87.4% (inactive), respectively. Further, in experiment [3], the percent response of DMSO control was 109% (inactive). Further, the GFP response, % of DMSO in experiment [5] is 106% (inactive). Besides, the double positive events in [6] stood at 62.6%. The vesicle binding response in [6] was 235% (inactive). In addition, the inhibition is -11.9% (inactive) in [7], -9.79% (inactive) in experiment [11] and -2% (inactive) in [15]. For the same compound, in experiment [8], the superoxide response (% of plate) is 96.9% (inactive). The aptamer binding inhibition in experiment [9] is 0% (inactive). For the same compound, the results for the response in experiment [10] and in [12] were -7.65% (inactive) and -1.12% (inactive), respectively. Moreover, the binding (% of control) in experiment [13] is 95.6% (inactive). In addition, the efflux inhibition (fraction of control) in experiment [14] is -0.1 (inactive). Further, the differentiation response in experiment [16] is 2.2% (inactive).

As for `Nc1nc(Cl)nc2c1ncn2[C@@H]1O[C@H](CO)[C@@H](O)[C@H]1O`, in experiment [1], the percent of DMSO control GFP is 92.4% (inactive). Besides, the GFP response vs DMSO is 128% (inactive) in experiment [2] and 80.3% (inactive) in experiment [4]. For the same compound, the percent response of DMSO control in experiment [3] was 101% (inactive). In addition, the GFP response, % of DMSO in experiment [5] was 102% (inactive). In [6], this compound returned a double positive events of 57.5%. In addition, in [6], the vesicle binding response was 109% (inactive). Further, the values for the inhibition in [7], in experiment [11] and in experiment [15] were 2.58% (inactive), 1.36% (inactive) and 9% (inactive), respectively. For the same compound, the superoxide response (% of plate) in experiment [8] is 95.9% (inactive). In addition, the aptamer binding inhibition in experiment [9] is 6% (inactive). Also, the values for the response in experiment [10] and in experiment [12] were -6.94% (inactive) and 10.6% (inactive), respectively. Besides, the binding (% of control) in experiment [13] was 104% (inactive). Further, the efflux inhibition (fraction of control) in experiment [14] was 0.3 (inactive). Moreover, in [16], the differentiation response is 1.64% (inactive).

For the compound `NNC(=O)c1ccncc1`, in [1], the percent of DMSO control GFP was 102% (inactive). For the same compound, the results for the GFP response vs DMSO in experiment [2] and in experiment [4] were 113% (inactive) and 117% (inactive), respectively. In addition, the percent response of DMSO control in experiment [3] was 93.9% (inactive). Moreover, the GFP response, % of DMSO in experiment [5] was 105% (inactive). Moreover, the double positive events in experiment [6] was found to be 61.7%. Besides, in experiment [6], the vesicle binding response was 175% (inactive). Moreover, the inhibition in experiment [7] was -14.1% (inactive); in [11], -2.19% (inactive); in experiment [15], 1% (inactive). Besides, the superoxide response (% of plate) in experiment [8] is 90.8% (inactive). Further, in [9], the aptamer binding inhibition was 4% (inactive). For the same compound, the response in experiment [10] was -10.5% (inactive); in [12], 2.56% (inactive). The binding (% of control) in [13] was 98.4% (inactive). The efflux inhibition (fraction of control) in experiment [14] is -0.1 (inactive). Also, the differentiation response in experiment [16] is -2.4% (inactive).

Take `Oc1ccccc1OCCOc1ccccc1OCCOc1ccccc1O`: the percent of DMSO control GFP in experiment [1] is 100% (inactive). Moreover, the GFP response vs DMSO in experiment [2] was 108% (inactive); in experiment [4], 117% (inactive). Besides, the percent response of DMSO control in experiment [3] is 105% (inactive). Also, the GFP response, % of DMSO in experiment [5] was 110% (inactive). Moreover, the double positive events in [6] was determined as 62.1%. Besides, the vesicle binding response in [6] was 245% (inactive). The inhibition in experiment [7] is 15.9% (inactive); in [11], 1.79% (inactive); in experiment [15], 6% (inactive). The superoxide response (% of plate) in experiment [8] is 97.2% (inactive). Besides, in experiment [9], the aptamer binding inhibition is -2% (inactive). For the same compound, the response was -15.9% (inactive) in experiment [10] and -8.12% (inactive) in experiment [12]. Moreover, the binding (% of control) in experiment [13] was 112% (inactive). Besides, the efflux inhibition (fraction of control) in experiment [14] is -0.04 (inactive). Also, the differentiation response in [16] was -6.96% (inactive).

As for `O=C(Cc1ccccc1[N+](=O)[O-])NCc1ccncc1`, the percent of DMSO control GFP in experiment [1] was 101% (inactive). Also, the results for the GFP response vs DMSO in experiment [2] and in experiment [4] were 101% (inactive) and 97.4% (inactive), respectively. Also, the percent response of DMSO control in experiment [3] is 101% (inactive). In experiment [5], the GFP response, % of DMSO is 97.4% (inactive). This compound also showed a double positive events in experiment [6] of 63.2%. Further, the vesicle binding response in experiment [6] is 243% (inactive). In addition, the inhibition in experiment [7] was 6.4% (inactive); in experiment [11] it was -3.75% (inactive); in experiment [15], 2% (inactive). Further, the superoxide response (% of plate) in experiment [8] is 97.3% (inactive). Besides, the aptamer binding inhibition in experiment [9] was 7% (inactive). For the same compound, the response in experiment [10] is -1.07% (inactive); in [12] it was -1.46% (inactive). For the same compound, the binding (% of control) in experiment [13] is 98.2% (inactive). Besides, the efflux inhibition (fraction of control) in experiment [14] was -0.03 (inactive). Besides, the differentiation response in experiment [16] was -15.2% (inactive).
